Molecules are shown by their SMILES. “And” between values parts separate entries of the source, which are not always exact repeats. Equal values may be shown once. A number with no mark means an inactive call. The source made the active and inactive calls.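 How the source made its calls: active means mean tau seeding fluorescence area under 1% of vehicle, meaning inhibition above a set limit; inactive means the rest.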

Chain of Microtubule-associated protein tau (Homo sapiens) (P10636 whole entry, looked up): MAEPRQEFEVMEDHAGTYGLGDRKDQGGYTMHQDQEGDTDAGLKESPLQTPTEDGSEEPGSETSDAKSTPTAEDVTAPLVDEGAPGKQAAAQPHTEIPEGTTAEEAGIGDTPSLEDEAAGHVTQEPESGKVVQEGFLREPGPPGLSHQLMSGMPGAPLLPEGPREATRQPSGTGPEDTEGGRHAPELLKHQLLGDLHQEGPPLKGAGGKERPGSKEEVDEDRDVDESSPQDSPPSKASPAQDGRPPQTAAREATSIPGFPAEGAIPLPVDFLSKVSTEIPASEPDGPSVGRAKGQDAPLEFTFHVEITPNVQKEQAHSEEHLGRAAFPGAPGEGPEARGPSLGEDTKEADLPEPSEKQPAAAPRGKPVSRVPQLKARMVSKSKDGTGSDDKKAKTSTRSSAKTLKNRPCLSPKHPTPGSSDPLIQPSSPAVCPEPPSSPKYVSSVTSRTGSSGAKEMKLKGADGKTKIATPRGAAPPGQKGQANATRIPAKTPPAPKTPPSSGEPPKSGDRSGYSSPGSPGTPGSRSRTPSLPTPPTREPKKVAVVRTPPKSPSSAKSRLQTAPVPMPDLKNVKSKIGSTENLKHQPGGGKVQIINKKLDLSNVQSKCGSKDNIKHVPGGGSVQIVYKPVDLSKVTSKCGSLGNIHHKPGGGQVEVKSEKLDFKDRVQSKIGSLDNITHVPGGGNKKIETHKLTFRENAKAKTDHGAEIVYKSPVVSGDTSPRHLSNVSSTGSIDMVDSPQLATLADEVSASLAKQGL

This test addresses Microtubule-associated protein tau (Homo sapiens) (UniProt P10636). Put plainly: inhibitors of seeded tau aggregation, primary screen, biochemical, seed amplification, ThT fluorescence (AID 2061166). The conditions noted are these: Recombinant tau seeded by AD brain, ThT fluorescence AUC; at 100 µM; hits give high values.
Broadly, the inhibition is the relative decrease from the control value, in per cent. Turning to `COc1ccc(Cl)cc1C(=O)NCCc1ccc(S(=O)(=O)NC(=O)NC2CCCCC2)cc1`, the inhibition was -30.9%.

Regarding `O=C1C=C(NC(Cc2c[nH]c3ccccc23)C(=O)O)C(=O)c2ccccc21` (configuration not stated), the inhibition is 52.4%.

Consider `C=CCc1ccc(O)c(-c2ccc(O)c(CC=C)c2)c1`, for which the inhibition is 93.5%.

Turning to `CN(C)CCC=C1c2ccccc2CCc2ccccc21`, the inhibition is 13.9%.

For `CNc1ccc2nc3ccc(=[N+](C)C)cc-3sc2c1`, the inhibition is 100% (active).

Turning to `CCN(CC)C(=S)SSC(=S)N(CC)CC`, the inhibition is -17.5%.

With `O=c1cc(-c2ccccc2)oc2cc(O)c(O)c(O)c12`, the inhibition was 97.6%.

Take `Nc1cccc2c1C(=O)N(C1CCC(=O)NC1=O)C2=O` (configuration not stated): the inhibition is 16.4%.

Consider `Cc1ccc(Nc2nccc(N(C)c3ccc4c(C)n(C)nc4c3)n2)cc1S(N)(=O)=O`, for which the inhibition was -1.27%.

As for `COC1CC2CCC(C)C(O)(O2)C(=O)C(=O)N2CCCCC2C(=O)OC(C(C)CC2CCC(OCCO)C(OC)C2)CC(=O)C(C)/C=C(\C)C(O)C(OC)C(=O)C(C)CC(C)/C=C/C=C/C=C/1C` (configuration not stated), the inhibition is 19.2%.

Regarding `CCOc1nc2cccc(C(=O)O)c2n1Cc1ccc(-c2ccccc2-c2nn[nH]n2)cc1`, the inhibition is 36.2%.

Consider `O=C(CCCN1CCC(O)(c2ccc(Cl)cc2)CC1)c1ccc(F)cc1`, for which the inhibition is -16.8%.

Regarding `CC1(C)OC2COC3(COS(N)(=O)=O)OC(C)(C)OC3C2O1` (configuration not stated), the inhibition was 20.5%.

On to `C[N+](C)(C)CCO`, for which the inhibition is 13.4%.

Consider `CCCNC1CCc2nc(N)sc2C1` (configuration not stated), for which the inhibition was 13.7% and -33.7%.

Take `CCCOC(C(=O)OC1CCN(C)CC1)(c1ccccc1)c1ccccc1`: the inhibition is 26.4%.

As to `O=C(O)CCCc1ccccc1`, the inhibition was 8.12%.

Take `COc1cc(C=CC(=O)CC(=O)C=Cc2ccc(O)c(OC)c2)ccc1O`: the inhibition is 86.4%.

As to `O=c1c(-c2ccc(O)cc2)coc2cc(O)cc(O)c12`, the inhibition was -59.4%.

Turning to `COC(=O)/C=C/C(=O)OC`, the inhibition is 3.37%.

Regarding `CCCCCCCCc1ccc(CCC(N)(CO)CO)cc1`, the inhibition is 59.3%.

In the case of `COC1C(=O)C2(C)C(OC)CC3OCC3(OC(C)=O)C2C(OC(=O)c2ccccc2)C2(O)CC(OC(=O)C(O)C(NC(=O)OC(C)(C)C)c3ccccc3)C(C)=C1C2(C)C` (configuration not stated), the inhibition was 10.4%.

Regarding `CC(=O)Oc1cc(C(F)(F)F)ccc1C(=O)O`, the inhibition is 27%.

Turning to `Nc1nc(Cl)nc2c1ncn2C1CC(O)C(CO)O1` (configuration not stated), the inhibition is -52.8%.

As for `CN(C)CCCN1c2ccccc2Sc2ccc(Cl)cc21`, the inhibition is 25.9%.

On to `O=C1CSC(=S)N1`, for which the inhibition is -4.3%.

As to `CC(=O)NC(CS)C(=O)O` (configuration not stated), the inhibition was 5.01%.

On to `COc1cc2nc(N(C)CCCNC(=O)C3CCCO3)nc(N)c2cc1OC` (configuration not stated), for which the inhibition was 17.4%.

In the case of `O=C(c1cc(O)c(O)c(O)c1)c1ccc(O)c(O)c1O`, the inhibition is 97.9%.

Consider `CCCCCCCCCC(=O)O`, for which the inhibition is 0.189%.

`O=C(O)c1ccccc1O`: the inhibition is 11.4%.

On to `C#Cc1cccc(Nc2ncnc3cc(OCCOC)c(OCCOC)cc23)c1`, for which the inhibition is -11.4%.

Values taken from PubChem BioAssay AID2061166 (Soto Lab, Mitchell Center for Alzheimers Disease and …, 2025).
